5 compounds from PubChem BioAssay can be followed below.

A short description of assay [1]: rapamycin-like changes in RPL19A-GFP expression – cell-based, S. cerevisiae, multiplex flow cytometry, primary screen (AID 1862).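 Also: lower values mimic rapamycin by blocking the RPL19A rise seen in DMSO cells.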 Particulars: S. cerevisiae RPL19A-GFP strain, flow cytometry fluorescence, 3 h; at 10 µM; stronger effect = lower value.
The nature of assay [2]: TOR pathway GLN3 branch reporter MEP2-GFP changes – S. cerevisiae, multiplex flow cytometry, primary screen (AID 1867;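 active = GFP response, as percent of the DMSO control, above the screen-wide mean plus 3 SD, about 139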;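 also: median GFP channel fluorescence of barcode-gated MEP2-GFP cells measured by flow cytometry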). Particulars: S. cerevisiae MEP2-GFP strain, 3 h, at 10 µM, stronger effect = higher value, 100% means same as DMSO wells.
Assay [3] can be described thus: TOR pathway RTG branch CIT2 reporter changes – S. cerevisiae, GFP fusion, multiplex flow cytometry, primary screen (AID 1870;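 active = percent response above a set limit, the screen-wide mean plus 3 SD, cut at about 130% in these data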;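 also: barcoded CIT2-GFP strain pooled with four other GFP strains with rapamycin as positive control; median GFP fluorescence per well over plate mean of DMSO wells so 100% = DMSO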). As to conditions: S. cerevisiae CIT2-GFP expression, 3 h, at 10 µM, stronger effect = higher value.
Assay [4] in a line: TOR pathway LAP4-GFP level changes – S. cerevisiae, multiplex flow cytometry, primary screen (AID 1873;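 active = GFP signal, as percent of the solvent control, above the screen mean plus 3 SD, about 149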). As to conditions: S. cerevisiae LAP4-GFP expression, 3 h, at 10 µM, stronger effect = higher value. On the technique in general: In flow cytometry, cells or beads pass a laser one at a time.
The nature of assay [5]: yeast AGP1-GFP level changes, GLN3 branch – cell-based, multiplex flow cytometry, S. cerevisiae, primary screen (AID 1887;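 active = GFP signal above the screen-wide mean plus 3 SD, that is over about 124.5% of the solvent control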;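 also: AGP1-GFP fusion strain of S. cerevisiae within a five-strain barcoded multiplex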). Particulars: 3 h, at 10 µM, stronger effect = higher value.
Assay [6] in a line: reduced mouse 2C T cell binding to pMHC/ICAM-1 vesicles – MLPCN validation set, flow cytometry, LFA-1/ICAM-1 modulator project, pilot screen (AID 2523;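 active = response below a set limit, under 55% cells CD8-positive and vesicle-bound, and CD8 cells' 90th-percentile brightness under 279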;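 as to vesicle binding response: mean PE anti-B7-1 fluorescence of CD8+ cells relative to row control; 100% = QL9-loaded vesicles with DMSO vehicle in the same plate row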). Particulars: 2C mouse CD8+ T cells, at 7 µM, stronger effect = lower value; double positive events: measured here: CD8+/vesicle+ event percentage.
Assay [7] concerns the target Integrin beta-1 (Homo sapiens) + Integrin alpha-4 (Homo sapiens) (UniProt P13612+P05556). The experiment in a line: alpha4beta1 integrin LIBS antibody binding reduction – U937 cells, HUTS-21 mAb, flow cytometry, validation set, VLA-4 allosteric modulator project, pilot screen (AID 2674;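 active = inhibition above 50%, about 3 SD of the validation set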;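 also: antibody binding induced by the VLA-4 ligand LDV present at three times its Kd; 0% = LDV ligand with antibody and no compound and 100% = antibody without LDV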). Particulars: HUTS-21 LIBS mAb binding, at 6.7 µM, stronger effect = higher value, binding induced by LDV ligand.

The nature of assay [8]: calorie-restriction mimetic ROS inhibitors, yeast – validation compound set, pilot screen (AID 2706;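 active = superoxide response below 65% of plate, a cut near 3 SD across the whole screen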;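 also: yeast exposed to compound for one week at 30 degrees C before staining; 100% = mean of all compound wells on the same plate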). Particulars: S. cerevisiae aging, superoxide DHE fluorescence; at 10 µM, stronger effect = lower value.
The target in assay [9] is Beta-adrenergic receptor kinase 1 (Homo sapiens) (UniProt P25098). In words: GRK2 binders displacing RNA aptamer, biochemical, validation, human GRK2, bead flow cytometry (AID 488806;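 active = aptamer binding inhibition above 30%, about 3 SD of noise from non-fluorescent compounds; inactive = inhibition at or below 30%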). Particulars: bead-bound GRK2, FAM-aptamer displacement, at 10 µM, stronger effect = higher value.
Sequence of Beta-adrenergic receptor kinase 1 (Homo sapiens) (P25098 whole entry, looked up): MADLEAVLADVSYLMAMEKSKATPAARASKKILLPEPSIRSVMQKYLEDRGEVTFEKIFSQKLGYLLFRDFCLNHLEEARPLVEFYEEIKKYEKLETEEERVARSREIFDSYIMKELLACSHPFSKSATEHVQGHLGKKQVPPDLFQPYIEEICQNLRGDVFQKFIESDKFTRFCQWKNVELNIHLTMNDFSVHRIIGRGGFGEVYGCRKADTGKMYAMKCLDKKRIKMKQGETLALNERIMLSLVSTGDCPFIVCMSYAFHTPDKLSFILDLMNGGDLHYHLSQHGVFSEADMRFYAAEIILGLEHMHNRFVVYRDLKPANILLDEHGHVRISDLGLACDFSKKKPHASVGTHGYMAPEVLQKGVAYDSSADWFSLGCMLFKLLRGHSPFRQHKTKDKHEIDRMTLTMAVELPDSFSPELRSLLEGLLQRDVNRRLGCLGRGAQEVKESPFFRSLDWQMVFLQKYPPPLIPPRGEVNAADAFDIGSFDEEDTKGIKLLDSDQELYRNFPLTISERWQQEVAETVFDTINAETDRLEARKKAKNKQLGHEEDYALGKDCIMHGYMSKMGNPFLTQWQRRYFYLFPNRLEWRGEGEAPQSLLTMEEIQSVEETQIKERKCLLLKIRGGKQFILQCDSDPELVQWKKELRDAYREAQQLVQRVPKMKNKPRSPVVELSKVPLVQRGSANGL
Assay [10] addresses Beta-2 adrenergic receptor (Homo sapiens) (UniProt P07550). In words: agonist-induced loss of surface beta2AR – cell-based, FAP fluorogen, flow cytometry, validation set, pilot screen (AID 504459;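 active = percent response above 42, roughly 3 SD of non-fluorescent test compounds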;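 also: agonist-driven loss of surface beta2AR via internalization measured by FAP dye flow cytometry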). Particulars: Am2.2-beta2AR cells, at 10 µM, stronger effect = higher value.
The target in assay [11] is AP-2 complex subunit beta (Homo sapiens) (UniProt P63010). In words: beta-arrestin/AP2 interaction blockers – biochemical, validation set, GST-AP2 beads, flow cytometry, pilot screen (AID 504541;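 active = inhibition above 54%, about 3 SD of non-fluorescent compounds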;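 also: AP2 carries R879A mutation and is captured from E. coli lysate; bead-bound FITC arrestin peptide fluorescence measuring arrestin peptide binding to AP2; 0% = DMSO wells and 100% = excess unlabeled arrestin peptide control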). Particulars: FITC arrestin peptide, at 10 µM, stronger effect = higher value, AP2 beta2 appendage fragment, R879A mutant.
Sequence of AP-2 complex subunit beta (Homo sapiens) (P63010 whole entry, looked up, the tested form may be a part, one chain of several): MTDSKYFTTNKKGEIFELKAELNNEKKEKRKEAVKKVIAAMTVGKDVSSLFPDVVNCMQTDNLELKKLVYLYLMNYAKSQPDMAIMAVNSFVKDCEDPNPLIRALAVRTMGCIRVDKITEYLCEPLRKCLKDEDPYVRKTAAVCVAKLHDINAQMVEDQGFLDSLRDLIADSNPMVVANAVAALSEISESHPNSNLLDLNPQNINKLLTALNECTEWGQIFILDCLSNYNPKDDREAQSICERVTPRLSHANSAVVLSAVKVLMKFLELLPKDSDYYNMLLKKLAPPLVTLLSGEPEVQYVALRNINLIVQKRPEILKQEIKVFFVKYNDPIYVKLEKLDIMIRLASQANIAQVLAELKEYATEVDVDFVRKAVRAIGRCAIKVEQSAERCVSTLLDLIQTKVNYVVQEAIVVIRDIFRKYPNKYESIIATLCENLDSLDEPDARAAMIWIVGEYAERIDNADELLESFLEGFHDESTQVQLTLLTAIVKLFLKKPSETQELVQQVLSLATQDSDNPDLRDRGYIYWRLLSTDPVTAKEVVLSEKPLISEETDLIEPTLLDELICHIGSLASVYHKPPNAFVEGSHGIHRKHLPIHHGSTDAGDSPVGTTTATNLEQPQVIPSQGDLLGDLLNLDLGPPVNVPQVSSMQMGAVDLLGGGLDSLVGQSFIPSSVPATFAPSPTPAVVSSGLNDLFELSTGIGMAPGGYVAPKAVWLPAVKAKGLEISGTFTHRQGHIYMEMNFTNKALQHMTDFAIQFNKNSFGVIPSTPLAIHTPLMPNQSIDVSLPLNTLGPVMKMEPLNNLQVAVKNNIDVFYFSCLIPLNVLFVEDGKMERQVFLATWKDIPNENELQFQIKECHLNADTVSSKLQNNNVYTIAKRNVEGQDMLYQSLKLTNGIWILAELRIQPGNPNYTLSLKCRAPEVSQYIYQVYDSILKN
Assay [12] in a line: cytosolic pH regulators acting via V-ATPase – S. cerevisiae, pHLuorin, HTS validation (AID 504600; in the data active = response above about 15%;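 also: plate controls were DMSO for no effect and reference compound for full effect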). Particulars: V-ATPase proton transport, at 10 µM, stronger effect = higher value.
The test system of assay [13] is anti-desmoglein-3 scFv antibody binding to human DSG3. In words: blockers of pathogenic pemphigus antibody–desmoglein-3 binding – biochemical, validation compound set, bead-based, flow cytometry, pilot screen (AID 588368;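 active = binding below the plate cutoff, the plate median minus 3 SD, with a reading above zero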;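 also: signal is the median channel fluorescence of bead-bound GFP antibody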). As to conditions: Protein G beads, DSG3-Fc, scFv-GFP binding, at 10 µM, stronger effect = lower value.
The target in assay [14] is ATP-binding cassette sub-family B member 6 (Homo sapiens) (UniProt Q9NP58). The experiment in a line: blockers of ABCB6-driven porphyrin uptake – K562-ABCB6 cells, flow cytometry, validation set, pilot screen (AID 588550;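 active = inhibition above the screen-wide mean plus 3 SD, about 51%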;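 also: 0% = DMSO wells and 100% = benzethonium chloride 70 µM positive control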). As to conditions: K562-ABCB6 porphyrin accumulation, 1 h, at 10 µM, stronger effect = higher value.
Sequence of ATP-binding cassette sub-family B member 6 (Homo sapiens) (Q9NP58 whole entry, looked up): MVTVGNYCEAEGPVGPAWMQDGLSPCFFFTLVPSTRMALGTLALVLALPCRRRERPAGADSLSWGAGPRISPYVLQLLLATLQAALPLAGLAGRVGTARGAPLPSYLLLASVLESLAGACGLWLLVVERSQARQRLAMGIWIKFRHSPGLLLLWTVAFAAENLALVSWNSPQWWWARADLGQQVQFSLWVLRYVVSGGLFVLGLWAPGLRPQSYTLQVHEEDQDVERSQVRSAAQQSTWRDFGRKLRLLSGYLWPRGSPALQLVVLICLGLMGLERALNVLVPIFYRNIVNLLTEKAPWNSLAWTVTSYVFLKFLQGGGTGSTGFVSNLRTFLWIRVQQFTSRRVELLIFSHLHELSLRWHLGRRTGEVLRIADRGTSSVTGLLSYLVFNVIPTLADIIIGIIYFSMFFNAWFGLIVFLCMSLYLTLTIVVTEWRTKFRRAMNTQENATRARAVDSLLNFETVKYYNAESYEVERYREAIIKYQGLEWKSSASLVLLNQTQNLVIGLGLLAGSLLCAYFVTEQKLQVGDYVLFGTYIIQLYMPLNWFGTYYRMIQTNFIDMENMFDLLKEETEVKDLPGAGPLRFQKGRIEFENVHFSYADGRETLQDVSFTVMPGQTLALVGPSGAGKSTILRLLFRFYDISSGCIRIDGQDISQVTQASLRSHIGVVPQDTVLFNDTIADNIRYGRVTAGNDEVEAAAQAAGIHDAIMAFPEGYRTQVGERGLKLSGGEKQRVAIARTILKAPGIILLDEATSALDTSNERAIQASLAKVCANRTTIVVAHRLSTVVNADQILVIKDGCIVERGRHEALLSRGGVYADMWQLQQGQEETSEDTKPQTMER
Assay [15] in a line: AML differentiation inducers, ER-HoxA9 marrow cells – cell-based, GFP/MAC1 double positive, flow cytometry, validation set, primary screen (AID 588685;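 active = differentiation response of at least 50%, scaled between solvent and reference control, from cells with both markers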;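 also: compound exposure lasts four days before antibody staining and flow analysis; 0% = DMSO wells and 100% = 5 µM fulvestrant positive control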). Particulars: stronger effect = higher value, normalized: vehicle 0, fulvestrant 100.
Assay [16] can be described thus: Nile Red efflux blockade in pump-expressing yeast – validation compound set, multiplex, phenotypic, pilot screen (AID 588506;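 active = efflux inhibition above 0.42, the validation set average plus 4 SD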;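 also: Nile Red retained in cells so higher fluorescence means more efflux inhibition; 0 = negative control wells and 1 = enniatin B 25 µM full block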). Particulars: S. cerevisiae pump-expressing triplex, Nile Red efflux flow cytometry; at 10 µM; stronger effect = higher value; the pumps come from Candida albicans.

The term inhibition denotes the relative decrease from the control value, in per cent.

Inconclusive results are not listed. Activity calls are given as the source filed them. Rule as the data show it, unless noted: active = percent of DMSO control GFP below about 86%; inactive = the rest, inconclusive results apart.

Sequence of Integrin beta-1 (Homo sapiens) + Integrin alpha-4 (Homo sapiens) (P05556 whole entry, looked up): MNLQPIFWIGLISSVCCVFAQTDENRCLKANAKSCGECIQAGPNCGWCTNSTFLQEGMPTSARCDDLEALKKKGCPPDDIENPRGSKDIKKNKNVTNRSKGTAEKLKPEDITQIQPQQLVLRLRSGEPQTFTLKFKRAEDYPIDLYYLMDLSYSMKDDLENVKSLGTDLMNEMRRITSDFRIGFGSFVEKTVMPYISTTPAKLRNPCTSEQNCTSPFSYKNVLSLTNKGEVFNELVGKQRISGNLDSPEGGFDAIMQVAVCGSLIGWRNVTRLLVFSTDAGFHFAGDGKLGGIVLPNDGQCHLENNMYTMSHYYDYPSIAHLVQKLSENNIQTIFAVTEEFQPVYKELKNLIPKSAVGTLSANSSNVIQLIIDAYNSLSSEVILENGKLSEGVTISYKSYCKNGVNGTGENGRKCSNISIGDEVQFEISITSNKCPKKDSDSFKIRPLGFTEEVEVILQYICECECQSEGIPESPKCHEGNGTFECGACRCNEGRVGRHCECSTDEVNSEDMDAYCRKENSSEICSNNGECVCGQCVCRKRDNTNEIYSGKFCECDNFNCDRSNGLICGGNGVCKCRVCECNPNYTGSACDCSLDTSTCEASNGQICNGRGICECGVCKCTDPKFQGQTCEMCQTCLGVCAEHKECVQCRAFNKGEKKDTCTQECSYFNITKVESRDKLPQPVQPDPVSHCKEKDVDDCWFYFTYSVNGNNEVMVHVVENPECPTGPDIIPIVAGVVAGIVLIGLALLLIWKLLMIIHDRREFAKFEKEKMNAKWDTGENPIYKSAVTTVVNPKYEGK
Sequence of Integrin beta-1 (Homo sapiens) + Integrin alpha-4 (Homo sapiens) (P13612 whole entry, looked up): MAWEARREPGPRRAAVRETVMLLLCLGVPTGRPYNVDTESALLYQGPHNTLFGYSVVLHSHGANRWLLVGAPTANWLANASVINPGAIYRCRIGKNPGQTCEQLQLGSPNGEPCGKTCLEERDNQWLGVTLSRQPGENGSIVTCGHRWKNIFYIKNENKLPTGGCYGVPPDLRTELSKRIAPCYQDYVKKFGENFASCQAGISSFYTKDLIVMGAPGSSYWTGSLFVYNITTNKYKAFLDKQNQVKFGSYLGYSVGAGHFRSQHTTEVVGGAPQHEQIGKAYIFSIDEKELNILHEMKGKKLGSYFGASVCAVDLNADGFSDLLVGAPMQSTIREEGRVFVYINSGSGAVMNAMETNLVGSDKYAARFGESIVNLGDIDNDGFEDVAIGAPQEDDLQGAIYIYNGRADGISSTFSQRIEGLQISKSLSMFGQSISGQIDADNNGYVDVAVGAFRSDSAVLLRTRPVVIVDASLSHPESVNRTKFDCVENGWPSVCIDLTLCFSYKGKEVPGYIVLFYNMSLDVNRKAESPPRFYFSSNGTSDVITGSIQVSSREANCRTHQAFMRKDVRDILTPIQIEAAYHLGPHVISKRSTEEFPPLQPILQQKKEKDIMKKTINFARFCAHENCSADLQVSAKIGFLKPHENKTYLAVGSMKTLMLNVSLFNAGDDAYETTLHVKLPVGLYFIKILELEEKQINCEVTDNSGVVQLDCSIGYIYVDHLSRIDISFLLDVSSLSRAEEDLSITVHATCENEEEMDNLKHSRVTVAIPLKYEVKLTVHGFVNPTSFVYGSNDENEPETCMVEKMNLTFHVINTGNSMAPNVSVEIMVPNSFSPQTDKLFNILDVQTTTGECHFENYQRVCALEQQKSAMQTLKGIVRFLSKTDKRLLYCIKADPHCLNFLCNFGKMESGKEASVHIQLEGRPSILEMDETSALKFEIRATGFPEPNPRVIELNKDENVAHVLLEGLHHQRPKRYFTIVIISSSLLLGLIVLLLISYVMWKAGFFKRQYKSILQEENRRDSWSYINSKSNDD
Sequence of Beta-2 adrenergic receptor (Homo sapiens) (P07550 whole entry, looked up): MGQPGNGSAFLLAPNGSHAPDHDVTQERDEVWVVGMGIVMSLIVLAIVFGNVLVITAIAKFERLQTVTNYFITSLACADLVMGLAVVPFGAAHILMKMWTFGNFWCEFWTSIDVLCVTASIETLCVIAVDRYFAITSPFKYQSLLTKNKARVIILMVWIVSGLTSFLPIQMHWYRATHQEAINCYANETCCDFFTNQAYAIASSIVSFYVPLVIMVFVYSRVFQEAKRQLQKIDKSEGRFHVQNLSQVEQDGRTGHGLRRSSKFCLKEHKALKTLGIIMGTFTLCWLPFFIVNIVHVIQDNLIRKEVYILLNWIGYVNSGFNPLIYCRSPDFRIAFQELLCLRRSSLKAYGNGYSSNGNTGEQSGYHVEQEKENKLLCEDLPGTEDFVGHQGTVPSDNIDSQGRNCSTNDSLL

As to `CC1COc2c(N3CCN(C)CC3)c(F)cc3c(=O)c(C(=O)O)cn1c23` (stereo not given), the percent of DMSO control GFP in assay [1] was 92.2% (inactive). Moreover, the results for the GFP response vs DMSO in assay [2] and in assay [4] were 120% (inactive) and 77.6% (inactive), respectively. In addition, the percent response of DMSO control in assay [3] is 103% (inactive). The GFP response, % of DMSO in assay [5] is 90.8% (inactive). Moreover, the double positive events in assay [6] is 64.3%. The vesicle binding response in assay [6] is 109% (inactive). Besides, the results for the inhibition in assay [7], in [11] and in [14] were 11.3% (inactive), 2.93% (inactive) and 7% (inactive), respectively. Besides, the superoxide response (% of plate) in assay [8] is 112% (inactive). In addition, in assay [9], the aptamer binding inhibition is 2% (inactive). Further, the response is -5.81% (inactive) in assay [10] and -5.31% (inactive) in assay [12]. In addition, in assay [13], the binding (% of control) is 95.4% (inactive). For the same compound, the differentiation response in assay [15] is -5.73% (inactive).

With `CC(C)NC(=O)c1ccc(C(C)C)cc1`, in assay [1], the percent of DMSO control GFP was 98.4% (inactive). The GFP response vs DMSO in [2] is 102% (inactive); in assay [4], 118% (inactive). Further, in assay [3], the percent response of DMSO control is 108% (inactive). For the same compound, the GFP response, % of DMSO in [5] is 101% (inactive). The same compound displayed a double positive events in [6] of 63.6%. The vesicle binding response in assay [6] was 255% (inactive). The inhibition was -11.3% (inactive) in assay [7], -5.8% (inactive) in assay [11] and 13% (inactive) in [14]. In addition, the superoxide response (% of plate) in assay [8] is 109% (inactive). Moreover, the aptamer binding inhibition in assay [9] was -2% (inactive). For the same compound, the response in [10] was 0.9% (inactive); in assay [12] it was -1.44% (inactive). For the same compound, the binding (% of control) in assay [13] is 102% (inactive). Further, the differentiation response in [15] is 2.4% (inactive).

With `CCC(C)NCCOCCOc1ccc(Cl)c2ccccc12` (stereo not given), in [1], the percent of DMSO control GFP is 96.6% (inactive). Further, the figures for the GFP response vs DMSO in [2] and in assay [4] were 123% (inactive) and 99% (inactive), respectively. Besides, in assay [3], the percent response of DMSO control was 107% (inactive). In addition, the GFP response, % of DMSO in assay [5] is 96.1% (inactive). Also, in assay [6], the double positive events was determined as 56.7%. For the same compound, in assay [6], the vesicle binding response is 204% (inactive). Besides, the inhibition in assay [7] is 26.8% (inactive); in assay [14] it was 6% (inactive). In addition, the superoxide response (% of plate) in assay [8] is 83.4% (inactive). In addition, the aptamer binding inhibition in assay [9] was -5% (inactive). Also, the response was 34.5% (inactive) in assay [10] and -0.59% (inactive) in [12]. The binding (% of control) in assay [13] is 108% (inactive). In assay [16], the efflux inhibition (fraction of control) is 0.09 (inactive). Moreover, in assay [15], the differentiation response is 24.6% (inactive).

`CC(C)c1ccccc1OCCNC(=S)NC(=O)c1cccnc1`: in assay [1], the percent of DMSO control GFP is 98.2% (inactive). Also, the GFP response vs DMSO in assay [2] was 97.4% (inactive); in assay [4] it was 96.5% (inactive). Besides, the percent response of DMSO control in [3] is 92% (inactive). Also, the GFP response, % of DMSO in [5] was 96.3% (inactive). Moreover, in assay [6], the double positive events was determined as 62.4%. Further, the vesicle binding response in [6] was 185% (inactive). Further, the inhibition in assay [7] was 22.8% (inactive); in [14], 3% (inactive). Besides, the superoxide response (% of plate) in [8] is 105% (inactive). The aptamer binding inhibition in assay [9] was -3% (inactive). Also, the response was 4.29% (inactive) in assay [10] and -2.54% (inactive) in assay [12]. Besides, the binding (% of control) in [13] was 99.7% (inactive). Moreover, the efflux inhibition (fraction of control) in assay [16] was 1.3 (active). Also, in assay [15], the differentiation response was 100% (active).

Take `COc1cc(Cl)cc2c1Sc1ccccc1/C2=C/CCN(C)C`: in assay [1], the percent of DMSO control GFP was 97.1% (inactive). Further, the GFP response vs DMSO in assay [2] was 105% (inactive); in assay [4], 93.7% (inactive). Also, the percent response of DMSO control in assay [3] was 94.9% (inactive). Moreover, the GFP response, % of DMSO in assay [5] is 92.6% (inactive). The double positive events in assay [6] worked out at 63.9%. For the same compound, in [6], the vesicle binding response was 1310% (inactive). The inhibition in [7] is -7.47% (inactive); in [14] it was 0% (inactive). Further, the superoxide response (% of plate) in assay [8] is 104% (inactive). In addition, the aptamer binding inhibition in assay [9] is -8% (inactive). Further, the figures for the response in [10] and in assay [12] were 20% (inactive) and 0.4% (inactive), respectively. Further, the binding (% of control) in [13] is 110% (inactive). Moreover, the efflux inhibition (fraction of control) in [16] is -0.09 (inactive). In addition, the differentiation response in assay [15] is -2.64% (inactive).
